The record followed here is PubChem BioAssay (NCATS).

Values without a mark were called inactive. Records with an inconclusive call do not appear. Active and inactive are the calls of the source. Unless noted, calls follow the shape of the dose curve; as a rule, active = well fitted curve in the direction sought with a large enough effect; inconclusive = small, poorly fitted or top-dose-only effect, or another doubt; inactive = no such curve, though single readings can be large; an effect the other way counts as inactive or inconclusive.

The target in experiment [1] is Lysosomal acid glucosylceramidase (Homo sapiens) (UniProt P04062). Nature of the experiment: Glucocerebrosidase-p2 (AID 348; in the data active = potency below about 10 µM; also: potency is read from the fitted curve at half-maximal effect). Particulars: purified GBA, blue fluorogenic substrate, 40 min. The essentials:
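Compounds titrated from 0.6 nM upwards against 0.2 nM enzyme in pH 5.9 citric acid/KH2PO4, taurocholate, tween-20; blue fluorogenic substrate 80 uM, 40 min room temperature, stopped and read Ex 365/Em 440 for AC50.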

Experiment [2] is described as follows: NFAT Signaling Pathway (AID 444; active = well fitted curve in either direction with a large enough effect, not every such curve was filed as active;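 also: carbachol stimulus at about its EC50 of 1 µM final; % is scaled to controls: 0 for no effect and ±100 for the full control effect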). Particulars: Jurkat NFAT-bla M1, carbachol, beta-lactamase ratio, 5 h; at 7.69 µM (top of the series) unless noted. In a few lines: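 Read-out: CCF4 FRET ratio (460 nm/530 nm) after 1 h RT dye loading, used for %activity and AC50 from titration series. Cells: Jurkat NFAT-β-lactamase/M1 line, treated with compound plus 1 uM carbachol for 5 h, 37 °C.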

Experiment [3] can be described thus: Stat Signaling Pathway (AID 446; active = well fitted curve in either direction with a large enough effect, not every such curve was filed as active;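 also: ME-180 cervical cancer cells given 40 pM IL-6 alongside compound; SIE-controlled beta-lactamase reporter measured as 460/530 nm FRET emission ratio; % is scaled to controls: 0 for no effect and ±100 for the full control effect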). To be noted: ME-180 SIE beta-lactamase reporter, IL-6 stimulated, 5 h; at 7.69 µM (top of the series) unless noted. In a few lines:
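IL-6/STAT signaling read in ME-180 cells via an SIE beta-lactamase reporter. Stimulus was 40 pM IL-6 (its AC50) for 5 hrs, so both activation and inhibition register.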

Experiment [4] has as its target Glucocorticoid receptor (Homo sapiens) (UniProt P04150). Description: GR-GFP Redistribution (AID 450;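 active = compounds whose dose series gives a full or clear partial fitted curve of increased nuclear translocation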; also: potency is read from the fitted curve at half-maximal effect). To be noted: U2OS GR-GFP nuclear translocation, laser cytometry, 2 h.
The target is the same in experiment [5]. Nature of the experiment: GR-EFC Redistribution (AID 451; calls by dose curve; also: potency is read from the fitted curve at half-maximal effect). Particulars: CHO-K1 GR-EFC translocation, beta-gal luminescence, 2 h. The essentials: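 Translocation of GR-ED fusion to nuclear EA restores b-gal, read by luminescence after 1 h room-temperature detection. Engineered CHO-K1 biosensor cells, 1,000/well, exposed 2 h at 37 C to titrations up to 46 uM final.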

The target in experiment [6] is Mitogen-activated protein kinase 10 (Mus musculus) (UniProt Q61831). Description: JNK3 AlphaScreen Assay (AID 530; active = well fitted curve in either direction with a large enough effect, not every such curve was filed as active;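 also: kinase came from lysate of stimulated human HepG2 cells; signal reports phosphorylation of biotinylated GST-cJun 1-79 at Ser73 with 10 µM ATP; % is scaled to controls: 0 for no effect and ±100 for the full control effect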). Particulars: JNK3 lysate, c-Jun phosphorylation; series mostly up to 57.1 µM. The essentials:
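Compound titrations were preincubated 15 minutes at room temperature with substrate, antibody and pre-activated JNK3-containing HepG2 lysate. Reactions were started with 10 uM ATP and stopped with EDTA-containing bead buffer for AlphaScreen detection.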

For experiment [7], the target named is 3',5'-cyclic-AMP phosphodiesterase 4B (Homo sapiens) (UniProt Q07343). Nature of the experiment: qHTS Assay for Inhibitors of PDE-IV (AID 607; active = well fitted activation curve with a large enough effect in the main read-out, with a control signal flat, not every such curve was filed as active; also: % of control where 0% means no effect). Particulars: HEK293 ACTOne CNG channel cells, membrane potential fluorescence; series mostly up to 22.9 µM. The essentials: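 Live HEK293 cells with a modified cyclic nucleotide-gated (CNG) channel report intracellular cAMP via membrane-potential dye fluorescence (ex 535/em 590 nm). Endogenous PDE-IV was targeted. Compounds were tested at up to 22.9 uM final; RO 20-1724 100 uM served as control.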
Sequence of 3',5'-cyclic-AMP phosphodiesterase 4B (Homo sapiens) (Q07343 whole entry, looked up): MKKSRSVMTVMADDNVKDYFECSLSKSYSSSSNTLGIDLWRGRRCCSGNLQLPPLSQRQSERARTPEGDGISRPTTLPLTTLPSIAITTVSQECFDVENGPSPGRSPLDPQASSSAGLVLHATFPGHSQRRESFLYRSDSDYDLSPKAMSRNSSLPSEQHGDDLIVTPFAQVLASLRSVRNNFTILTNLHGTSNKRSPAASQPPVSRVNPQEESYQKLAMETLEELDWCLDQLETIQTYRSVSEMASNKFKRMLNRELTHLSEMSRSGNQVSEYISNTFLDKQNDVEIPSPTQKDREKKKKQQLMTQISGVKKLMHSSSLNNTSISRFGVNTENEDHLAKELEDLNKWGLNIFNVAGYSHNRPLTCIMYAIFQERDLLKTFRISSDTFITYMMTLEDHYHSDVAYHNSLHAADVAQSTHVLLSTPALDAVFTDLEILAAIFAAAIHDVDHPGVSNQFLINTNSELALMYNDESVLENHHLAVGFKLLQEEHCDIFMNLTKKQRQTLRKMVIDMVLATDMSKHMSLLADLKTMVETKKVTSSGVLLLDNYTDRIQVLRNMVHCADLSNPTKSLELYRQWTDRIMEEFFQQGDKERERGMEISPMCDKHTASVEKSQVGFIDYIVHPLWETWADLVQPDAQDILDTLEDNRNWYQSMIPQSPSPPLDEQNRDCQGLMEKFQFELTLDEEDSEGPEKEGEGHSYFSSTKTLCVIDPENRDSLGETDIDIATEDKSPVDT
A general note: Quantitative high-throughput screening tests each substance at several concentrations.

Experiment [8] addresses Cytochrome P450 3A4 (Homo sapiens) (UniProt P08684). Description: qHTS Assay for Activators of Cytochrome P450 3A4 (AID 885). Also: nearly all actives have a fitted effect of over 65% in size. To be noted: recombinant CYP3A4, Luciferin-PPXE luminescence, 60 min; series mostly up to 57.1 µM. The essentials:
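Quantitative HTS format: compounds preincubated with 20nM human CYP3A4 and Luciferin-PPXE substrate at KM, reaction started by NADPH regeneration, stopped after 60 min, luciferase luminescence read 20 min later.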

Experiment [9] addresses Dual specificity protein kinase CLK4 (Homo sapiens) (UniProt Q9HAZ1). Description: qHTS Assay for Inhibitors of CDC-like Kinase 4 (Kinase-Glo Assay) (AID 1770). Also: nearly all actives have a fitted effect of over 65% in size. Also: potency is read from the fitted curve at half-maximal effect. Particulars: recombinant Clk4, Kinase-Glo ATP depletion luminescence; series mostly up to 66.7 µM. The essentials:
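Readout: Kinase-Glo luminescence from ATP left after a 4.5 h room-temperature reaction of 25 nM Clk4 with 100 uM RS peptide and 1 uM ATP (final). Buffer: 25 mM Tris pH 7.5, 10 mM MgCl2.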

Experiment [10] has the same target. Description: qHTS Assay for Inhibitors of CDC-like Kinase 4 (ADP-Glo Assay) (AID 1771). Also: nearly all actives have a fitted effect of over 70% in size. Also: potency is read from the fitted curve at half-maximal effect. Particulars: recombinant CLK4, ADP-Glo luminescence; series mostly up to 80 µM. In a few lines: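 Luminescence from ADP-Glo reports ADP produced by 25 nM Clk4 acting on 100 uM RS repeat peptide with 1 uM ATP over 1 hr at room temperature; residual ATP is depleted before ADP is converted to ATP for detection.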

For experiment [11] the target is unchanged. Nature of the experiment: qHTS Assay for Inhibitors of CDC-like Kinase 4 (ADP-FP Assay) (AID 1795). Also: nearly all actives have a fitted effect of over 60% in size. Also: potency is read from the fitted curve at half-maximal effect. To be noted: Transcreener ADP fluorescence polarization; series mostly up to 50 µM. In a few lines: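 FP readout: Orange Transcreener ADP2 tracer (4 nM) plus ADP antibody, read after 30 min at room temperature. Kinase step: 6.25 nM Clk4, 100 uM RS peptide, 1 uM ATP, pH 7.5, 1 h.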

The target of experiment [12] is Ubiquitin carboxyl-terminal hydrolase 1 (Homo sapiens) (UniProt O94782). Description: Inhibitors of USP1/UAF1: Pilot qHTS (AID 504865).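 Also: rhodamine fluorescence freed from ubiquitin-rhodamine substrate followed over time; top concentration of the series differs between compounds; % is scaled to controls: 0 for no effect and ±100 for the full control effect; nearly all actives have a fitted effect of over 35% in size.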 To be noted: purified USP1/UAF1, Ub-rhodamine cleavage fluorescence; series mostly up to 54.9 µM. The essentials: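 1nM USP1/UAF1 + cpd, 15 min RT; start w/ Ub-Rho 150nM final; kinetic FL 480/540 nm, 6 reads q60 s. Buffer 50mM HEPES pH 7.8, 0.5mM EDTA, 1mM TCEP, 0.01% Tween-20, 0.1 mg/ml BSA.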
Sequence of Ubiquitin carboxyl-terminal hydrolase 1 (Homo sapiens) (O94782 whole entry, looked up): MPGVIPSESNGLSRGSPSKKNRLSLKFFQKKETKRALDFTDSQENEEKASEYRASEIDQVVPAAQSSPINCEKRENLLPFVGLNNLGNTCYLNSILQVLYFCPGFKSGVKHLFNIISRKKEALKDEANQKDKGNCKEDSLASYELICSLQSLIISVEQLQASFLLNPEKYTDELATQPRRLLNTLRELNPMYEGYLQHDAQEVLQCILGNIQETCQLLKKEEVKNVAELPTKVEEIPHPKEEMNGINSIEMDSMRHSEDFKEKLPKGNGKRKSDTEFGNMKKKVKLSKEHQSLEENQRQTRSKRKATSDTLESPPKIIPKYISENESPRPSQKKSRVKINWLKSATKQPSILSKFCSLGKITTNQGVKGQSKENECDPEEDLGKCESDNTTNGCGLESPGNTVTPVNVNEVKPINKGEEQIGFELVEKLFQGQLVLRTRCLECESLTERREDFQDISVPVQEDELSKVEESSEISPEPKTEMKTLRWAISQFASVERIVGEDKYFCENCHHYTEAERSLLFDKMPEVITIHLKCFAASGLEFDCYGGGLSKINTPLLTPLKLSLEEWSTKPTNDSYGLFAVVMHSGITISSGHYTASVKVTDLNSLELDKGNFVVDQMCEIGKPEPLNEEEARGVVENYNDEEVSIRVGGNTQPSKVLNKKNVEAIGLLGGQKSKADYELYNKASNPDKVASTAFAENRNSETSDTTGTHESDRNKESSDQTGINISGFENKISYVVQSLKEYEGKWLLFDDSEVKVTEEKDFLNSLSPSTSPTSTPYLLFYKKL

A short description of experiment [13]: Primary qHTS for small molecule stabilizers of the endoplasmic reticulum resident proteome: Secreted ER Calcium Modulated Protein (SERCaMP) assay (AID 1508630). Also: % is scaled to controls: 0 for no effect and ±100 for the full control effect. Particulars: SH-SY5Y GLuc-SERCaMP (Gaussia luciferase released on ER calcium loss) secretion, thapsigargin, luminescence; series mostly up to 38.4 µM. The essentials: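 GLuc-SERCaMP-expressing SH-SY5Y cells, pretreated 16 h with compound, are challenged with thapsigargin to empty ER calcium stores; after 4 h, coelenterazine is added directly to the medium and luminescence is imaged.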

A short description of experiment [14]: AP1 Signaling Pathway (AID 357; active = well fitted curve in either direction with a large enough effect, not every such curve was filed as active). To be noted: ME-180 AP-1-bla reporter, EGF-induced, beta-lactamase ratio, 5 h; at 7.69 µM (top of the series) unless noted. In a few lines: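 A ratiometric CCF4 readout (405 nm excitation; 460 and 530 nm emission) quantified AP-1-driven beta-lactamase in ME-180 cells after 5 h with compound and EC50 EGF; AC50 values were derived for activators and inhibitors.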

Experiment [15] addresses Cytochrome P450 1A2 (Homo sapiens) (UniProt P05177). Description: p450-cyp1a2 (AID 410; calls by dose curve; also: potency is read from the fitted curve at half-maximal effect). To be noted: recombinant CYP1A2, luciferin-ME demethylation, luminescence; series mostly up to 57 µM. The essentials: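 Luminescent readout of luciferin formed from Luciferin-ME by human CYP1A2; data normalized against complete inhibition by 57 uM furafylline. Enzyme 20nM, substrate 100uM at Km, 100mM KPO4 buffer, 60 min reaction at room temperature.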

Experiment [16] concerns the target Cytochrome P450 2C19 (Homo sapiens) (UniProt P33261). Nature of the experiment: qHTS Assay for Inhibitors and Substrates of Cytochrome P450 2C19 (AID 899). Also: potency is read from the fitted curve at half-maximal effect; nearly all actives have a fitted effect of over 60% in size. To be noted: recombinant CYP2C19, luciferin-H EGE luminescence; series mostly up to 57.1 µM. In a few lines:
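Luminescence readout of luciferin formed from 10uM Luciferin-H EGE (KM level) by 5 nM CYP2C19 in 50mM KPO4. 60 min NADPH-driven reaction at 37C after 10 min compound preincubation; data scaled to 57uM ketoconazole inhibition.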

The nature of experiment [17]: qHTS Assay for Identification of Small Molecule Agonists for Hypoxia Response Element Signaling Pathway (AID 914; active = well fitted activation curve with a large enough effect in the signal ratio, with a control signal flat, not every such curve was filed as active; the % refers to the signal ratio; also: potency is read from the fitted curve at half-maximal effect). To be noted: ME-180 (cervical carcinoma) HRE-bla reporter, beta-lactamase ratio, CoCl2, 17 h; activation: active compounds read high. The essentials: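 Positive modulation of EC50 CoCl2-induced hypoxia response element signaling is measured in ME-180 cells with a beta-lactamase reporter. Compounds are titrated, incubation runs 17 hours, and %Activity derives from the blue/green ratio.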

Sequence of Dual specificity protein kinase CLK4 (Homo sapiens) (Q9HAZ1 whole entry, looked up): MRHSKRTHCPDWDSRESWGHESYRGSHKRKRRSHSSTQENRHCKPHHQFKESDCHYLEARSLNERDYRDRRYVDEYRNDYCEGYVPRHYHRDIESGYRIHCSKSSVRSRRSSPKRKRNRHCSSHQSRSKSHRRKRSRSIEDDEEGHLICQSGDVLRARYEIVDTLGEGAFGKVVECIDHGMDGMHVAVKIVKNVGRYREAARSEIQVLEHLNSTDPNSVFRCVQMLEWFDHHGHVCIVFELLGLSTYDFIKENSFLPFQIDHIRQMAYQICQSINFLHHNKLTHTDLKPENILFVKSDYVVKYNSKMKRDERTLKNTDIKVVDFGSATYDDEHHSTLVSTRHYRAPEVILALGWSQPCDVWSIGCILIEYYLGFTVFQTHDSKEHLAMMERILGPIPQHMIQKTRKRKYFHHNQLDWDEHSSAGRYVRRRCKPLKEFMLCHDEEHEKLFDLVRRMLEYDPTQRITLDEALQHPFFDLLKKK
Sequence of Lysosomal acid glucosylceramidase (Homo sapiens) (P04062 whole entry, looked up): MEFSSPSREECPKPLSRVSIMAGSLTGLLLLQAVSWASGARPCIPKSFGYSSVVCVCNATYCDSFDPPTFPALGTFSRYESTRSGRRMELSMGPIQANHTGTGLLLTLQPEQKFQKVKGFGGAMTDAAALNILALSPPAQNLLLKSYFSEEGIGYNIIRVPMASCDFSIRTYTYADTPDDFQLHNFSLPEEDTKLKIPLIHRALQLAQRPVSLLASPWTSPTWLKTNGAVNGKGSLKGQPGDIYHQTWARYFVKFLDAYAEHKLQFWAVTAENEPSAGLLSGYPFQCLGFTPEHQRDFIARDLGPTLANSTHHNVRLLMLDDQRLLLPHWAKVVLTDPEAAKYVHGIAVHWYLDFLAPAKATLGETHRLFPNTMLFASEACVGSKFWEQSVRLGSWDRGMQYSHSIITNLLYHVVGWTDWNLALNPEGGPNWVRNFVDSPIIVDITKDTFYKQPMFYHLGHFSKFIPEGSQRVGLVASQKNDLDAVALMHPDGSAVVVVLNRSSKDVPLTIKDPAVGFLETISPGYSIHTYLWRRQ
Sequence of Cytochrome P450 3A4 (Homo sapiens) (P08684 whole entry, looked up): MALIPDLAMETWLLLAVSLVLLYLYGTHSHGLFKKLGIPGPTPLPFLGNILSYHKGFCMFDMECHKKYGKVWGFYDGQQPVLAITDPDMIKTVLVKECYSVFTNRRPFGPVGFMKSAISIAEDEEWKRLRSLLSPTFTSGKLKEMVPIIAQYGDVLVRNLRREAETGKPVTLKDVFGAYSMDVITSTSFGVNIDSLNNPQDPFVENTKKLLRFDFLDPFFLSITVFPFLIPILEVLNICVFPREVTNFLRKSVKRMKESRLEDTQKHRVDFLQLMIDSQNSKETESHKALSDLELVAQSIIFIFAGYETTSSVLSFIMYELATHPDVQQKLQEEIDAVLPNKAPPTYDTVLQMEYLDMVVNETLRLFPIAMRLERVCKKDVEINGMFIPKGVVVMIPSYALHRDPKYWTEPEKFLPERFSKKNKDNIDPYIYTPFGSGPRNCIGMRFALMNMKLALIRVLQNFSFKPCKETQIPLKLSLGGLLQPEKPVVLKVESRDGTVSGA
Sequence of Glucocorticoid receptor (Homo sapiens) (P04150 whole entry, looked up, the tested form may be a part): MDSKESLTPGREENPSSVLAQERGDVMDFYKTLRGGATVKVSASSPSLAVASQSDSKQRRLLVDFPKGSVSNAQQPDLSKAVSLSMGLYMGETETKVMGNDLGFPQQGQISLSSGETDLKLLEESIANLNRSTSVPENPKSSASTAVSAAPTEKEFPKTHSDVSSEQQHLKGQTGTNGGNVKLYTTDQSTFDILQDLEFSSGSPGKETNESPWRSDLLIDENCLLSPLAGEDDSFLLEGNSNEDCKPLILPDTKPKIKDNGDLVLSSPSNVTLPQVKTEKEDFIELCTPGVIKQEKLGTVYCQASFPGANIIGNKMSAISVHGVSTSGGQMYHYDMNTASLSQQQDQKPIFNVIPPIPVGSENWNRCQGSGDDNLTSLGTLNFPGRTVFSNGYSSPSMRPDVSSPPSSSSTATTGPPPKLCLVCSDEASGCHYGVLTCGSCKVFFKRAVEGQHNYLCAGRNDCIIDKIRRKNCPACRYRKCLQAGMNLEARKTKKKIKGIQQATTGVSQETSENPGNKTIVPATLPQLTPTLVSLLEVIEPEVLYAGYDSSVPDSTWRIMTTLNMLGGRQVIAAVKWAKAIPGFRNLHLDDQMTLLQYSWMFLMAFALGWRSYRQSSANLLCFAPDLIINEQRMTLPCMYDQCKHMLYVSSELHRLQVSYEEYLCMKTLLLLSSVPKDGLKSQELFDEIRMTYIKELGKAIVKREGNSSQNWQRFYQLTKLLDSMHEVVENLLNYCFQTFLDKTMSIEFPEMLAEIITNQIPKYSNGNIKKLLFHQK
Sequence of Cytochrome P450 1A2 (Homo sapiens) (P05177 whole entry, looked up): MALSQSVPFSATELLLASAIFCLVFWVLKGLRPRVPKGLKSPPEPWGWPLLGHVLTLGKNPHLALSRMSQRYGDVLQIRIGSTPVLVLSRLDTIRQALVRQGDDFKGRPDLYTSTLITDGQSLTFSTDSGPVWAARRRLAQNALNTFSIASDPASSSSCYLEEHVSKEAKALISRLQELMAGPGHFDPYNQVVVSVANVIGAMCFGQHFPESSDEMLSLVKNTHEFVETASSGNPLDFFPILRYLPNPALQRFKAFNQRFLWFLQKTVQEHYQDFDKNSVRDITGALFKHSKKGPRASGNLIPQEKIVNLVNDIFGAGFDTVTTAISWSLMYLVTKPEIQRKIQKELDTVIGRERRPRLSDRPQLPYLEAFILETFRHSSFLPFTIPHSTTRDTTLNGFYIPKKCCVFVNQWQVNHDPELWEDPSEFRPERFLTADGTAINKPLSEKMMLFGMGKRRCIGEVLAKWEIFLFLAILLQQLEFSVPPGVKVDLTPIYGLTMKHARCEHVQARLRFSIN
Sequence of Cytochrome P450 2C19 (Homo sapiens) (P33261 whole entry, looked up): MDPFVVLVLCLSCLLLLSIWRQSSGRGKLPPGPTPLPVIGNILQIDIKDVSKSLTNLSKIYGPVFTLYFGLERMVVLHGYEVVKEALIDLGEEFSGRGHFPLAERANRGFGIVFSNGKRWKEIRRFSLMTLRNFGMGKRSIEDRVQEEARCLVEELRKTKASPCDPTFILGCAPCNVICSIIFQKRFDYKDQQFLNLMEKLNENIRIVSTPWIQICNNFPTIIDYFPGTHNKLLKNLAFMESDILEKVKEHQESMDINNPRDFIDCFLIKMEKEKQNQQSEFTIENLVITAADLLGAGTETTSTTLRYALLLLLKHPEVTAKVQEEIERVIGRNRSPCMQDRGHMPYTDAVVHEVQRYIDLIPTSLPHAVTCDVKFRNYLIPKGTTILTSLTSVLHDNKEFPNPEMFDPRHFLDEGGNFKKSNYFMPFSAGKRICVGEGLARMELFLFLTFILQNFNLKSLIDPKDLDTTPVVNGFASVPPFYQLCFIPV

Turning to `O=c1c(-c2ccc(F)cc2)nc2cnc(Oc3cccc(Cl)c3)nc2n1C[C@H]1CCCO1`, the Potency is more than 11.4 µM in [1], more than 9.22 µM in experiment [4] and more than 46 µM in experiment [5]. In addition, the activity change, negative = inhibition in experiment [2] was -18.3%. Further, the activity, negative = inhibition in experiment [3] was -26%. For the same compound, the Potency entry in experiment [6], in [7], in experiment [8], in experiment [9], in experiment [10] and in experiment [11] was “inactive” in each case. Further, in experiment [12], the Potency result was “inactive”. In experiment [13], the outcome was inactive.
Turning to `CCNc1ncc2nc(-c3ccc(Cl)cc3)c(=O)n(C)c2n1`, the activity change, negative = inhibition was 23.6% in experiment [14] and 20% in experiment [2]. For the same compound, the Potency in experiment [15] is 0.398 µM (active); in [4] it was more than 9.22 µM; in [5] it was more than 46 µM. Besides, the Potency result in experiment [6], in [7], in [9], in experiment [10], in experiment [11] and in experiment [12] was “inactive” each time. Moreover, the result in [13] was inactive.
Consider `COc1ccccc1CNc1ccnc(-c2ccccc2Cl)n1`, for which the activity change, negative = inhibition in [14] is -21.9%; in experiment [2] it was -0.207%. For the same compound, the Potency in experiment [15] was 5.01 µM (active); in [4], more than 46 µM; in [5], more than 46 µM; in experiment [16], 1.58 µM (active). Further, the activity, negative = inhibition in [3] is -0.645%. Besides, the Potency entry in experiment [6], in experiment [7], in experiment [8], in [9], in [10] and in experiment [11] was “inactive” each time. Further, the outcome in experiment [13] was inactive.
As for `COc1cccc(Nc2ncc3ncc(=O)n(C[C@H]4CCCO4)c3n2)c1`, the Potency in [1] is more than 11.4 µM; in [4] it was more than 9.22 µM; in experiment [5] it was more than 46 µM; in [9] it was 1.41 µM (active); in [10], 1.58 µM (active); in experiment [11] it was 0.794 µM (active). Further, the Potency result in experiment [6], in experiment [7] and in [12] was “inactive” each time. The result in experiment [13] was inactive.
As to `O=c1c(-c2cccc(Cl)c2)nc2cncnc2n1-c1ccccc1`, the activity change, negative = inhibition was -18.9% in experiment [14] and 9.76% in experiment [2]. The Potency in [15] is 2 µM (active); in [4] it was more than 9.22 µM; in [5] it was more than 46 µM. Besides, the activity, negative = inhibition in experiment [3] was 0.546%. Further, the Potency entry in experiment [6], in experiment [8], in [9], in experiment [10], in experiment [11] and in [12] was “inactive” in each case. In addition, the result in experiment [13] was inactive.
Turning to `CCNc1ncc2nc(-c3ccc(OC)cc3)c(=O)n(CCC#N)c2n1`, the Potency was more than 11.4 µM in experiment [1], 10 µM (active) in experiment [15], more than 9.22 µM in experiment [4] and more than 46 µM in experiment [5]. For the same compound, the activity change, negative = inhibition in [14] was -5.2%; in experiment [2] it was -15.6%. Moreover, in experiment [3], the activity, negative = inhibition was -7.35%. Moreover, the Potency entry in [6], in [7], in experiment [8], in experiment [9], in experiment [10] and in experiment [12] was “inactive” in each case. Further, the result in [13] was inactive.
Consider `CCNc1ncc2nc(-c3cccs3)c(=O)n(CCc3ccccc3)c2n1`, for which the Potency in experiment [15] is 10 µM (active); in [4], more than 9.22 µM; in [5] it was more than 46 µM; in experiment [17], 1 µM (active). The activity, negative = inhibition in experiment [3] was 98% [activator] (active). Further, the Potency result in experiment [6], in experiment [8], in [9], in experiment [10], in [11] and in experiment [12] was “inactive” in each case. Further, the outcome in [13] was inactive.
